Measured potencies and affinities stand elsewhere.
How the values were obtained:
Staphylococcus aureus = details: Concentration 32 ug.mL-1; ASSAY_TEST Inhibition of Bacterial Growth; detection method Absorption (OD600); MEDIA CAMHB; plate type 384well; NBS; CORNING #3640; time 18 hr
Escherichia coli = details: Concentration 32 ug.mL-1; ASSAY_TEST Inhibition of Bacterial Growth; detection method Absorption (OD600); MEDIA CAMHB; plate type 384well; NBS; CORNING #3640; time 18 hr

Structure (SMILES) | Inhibition (Staphylococcus aureus) | Inhibition (Escherichia coli)
CC(=O)O[C@H]1C[C@@]2(C)C(C[C@@H](O)C3[C@@]4(C)CC[C@@H](OC(=O)C(C)N)[C@@H](C)C4CC[C@@]32C)/C1=C(\CCC=C(C)C)C(=O)OCc1ccccc1 (some centres not stated) | 32.79% | -12.12%
CC(=O)O[C@H]1C[C@@]2(C)C(C[C@@H](O)C3[C@@]4(C)CC[C@@H](O)[C@@H](C)C4CC[C@@]32C)/C1=C(\CCC=C(C)C)C(=O)On1nnc2ccccc21 (some centres not stated) | 73.87% | -6.08%
CC(=O)O[C@H]1C[C@@]2(C)C(C[C@@H](O)C3[C@@]4(C)CC[C@@H](OC(=O)CCC(=O)O)[C@@H](C)C4CC[C@@]32C)/C1=C(\CCC=C(C)C)C(=O)OCc1ccccc1 (some centres not stated) | 44.88% | 10.14%
CC(=O)O[C@H]1C[C@@]2(C)C(CC(=O)C3[C@@]4(C)CC[C@@H](OC(=O)CCCCO[N+](=O)[O-])[C@@H](C)C4CC[C@@]32C)/C1=C(\CCC=C(C)C)C(=O)OCc1ccccc1 (some centres not stated) | 9.81% | -0.69%
CC(=O)O[C@H]1C[C@@]2(C)C(C[C@@H](O)C3[C@@]4(C)CC[C@@H](OC(=O)c5ccccc5C(=O)Nc5ccc(N)cc5)[C@@H](C)C4CC[C@@]32C)/C1=C(\CCC=C(C)C)C(=O)OCc1ccccc1 (some centres not stated) | 7.06% | 1.09%
CC(=O)O[C@H]1C[C@@]2(C)C(C[C@@H](O)C3[C@@]4(C)CC[C@@H](OC(=O)c5ccccc5C(=O)Oc5ccc(CCO[N+](=O)[O-])cc5)[C@@H](C)C4CC[C@@]32C)/C1=C(\CCC=C(C)C)C(=O)OCc1ccccc1 (some centres not stated) | -1.26% | -6.53%
CC(=O)O[C@H]1C[C@@]2(C)C(C[C@@H](O)C3[C@@]4(C)CC[C@@H](O)[C@@H](C)C4CC[C@@]32C)/C1=C(\CCC=C(C)C)C(=O)Oc1ccc(CCO[N+](=O)[O-])cc1 (some centres not stated) | 23.19% | -3.14%
CC(=O)O[C@H]1C[C@@]2(C)C(C[C@@H](O)C3[C@@]4(C)CC[C@@H](OC(=O)CCCCO[N+](=O)[O-])[C@@H](C)C4CC[C@@]32C)/C1=C(\CCC=C(C)C)C(=O)OCc1ccccc1 (some centres not stated) | 9.5% | -4.08%
CC(=O)O[C@H]1C[C@@]2(C)C(C[C@@H](O)C3[C@@]4(C)CC[C@@H](OC(=O)CCCCCO[N+](=O)[O-])[C@@H](C)C4CC[C@@]32C)/C1=C(\CCC=C(C)C)C(=O)OCc1ccccc1 (some centres not stated) | 6.22% | -6.82%
CC(=O)O[C@H]1C[C@@]2(C)C(C[C@@H](O)C3[C@@]4(C)CC[C@@H](O)[C@@H](C)C4CC[C@@]32C)/C1=C(\CCC=C(C)C)C(=O)OCc1ccccc1 (some centres not stated) | 36.65% | -11.95%
CC(=O)O[C@H]1C[C@@]2(C)C(CC(=O)C3[C@@]4(C)CCC(=O)[C@@H](C)C4CC[C@@]32C)/C1=C(\CCC=C(C)C)C(=O)OCc1ccccc1 (some centres not stated) | 29.92% | -4.11%
CC(=O)O[C@H]1C[C@@]2(C)C(C[C@@H](O)C3[C@@]4(C)CC[C@@H](OC(=O)C(N)C(C)C)[C@@H](C)C4CC[C@@]32C)/C1=C(\CCC=C(C)C)C(=O)OCc1ccccc1 (some centres not stated) | -9.9% | -10.45%
CC(=O)O[C@H]1C[C@@]2(C)C(C[C@@H](O)C3[C@@]4(C)CC[C@@H](OC(=O)CO[N+](=O)[O-])[C@@H](C)C4CC[C@@]32C)/C1=C(\CCC=C(C)C)C(=O)OCc1ccccc1 (some centres not stated) | 5.41% | 4.14%
CC(=O)O[C@H]1C[C@@]2(C)C(C[C@@H](O)C3[C@@]4(C)CC[C@@H](OC(=O)CCC(=O)Oc5ccc(CCO[N+](=O)[O-])cc5)[C@@H](C)C4CC[C@@]32C)/C1=C(\CCC=C(C)C)C(=O)OCc1ccccc1 (some centres not stated) | -9.31% | -12.6%
CC(=O)O[C@H]1C[C@@]2(C)C(C[C@@H](O)C3[C@@]4(C)CC[C@@H](OC(=O)CCC(=O)OCCc5ccc(OCCO[N+](=O)[O-])cc5)[C@@H](C)C4CC[C@@]32C)/C1=C(\CCC=C(C)C)C(=O)OCc1ccccc1 (some centres not stated) | -0.26% | -8.83%
CC(=O)O[C@H]1C[C@@]2(C)C(CC(=O)C3[C@@]4(C)CC[C@@H](OC(=O)CCCCCO[N+](=O)[O-])[C@@H](C)C4CC[C@@]32C)/C1=C(\CCC=C(C)C)C(=O)OCc1ccccc1 (some centres not stated) | 5.71% | -2.8%

— ChEMBL document CHEMBL4513152, “CO-ADD screening of Yantai University (China) compounds”
